PGC1a acetyl inh: inhibitors of PGC1a acetylation signal, primary screen, cell-based, U2OS, AlphaScreen, inhibitor mode; AlphaScreen anti-acetyl-lysine; with virally co-expressed GCN5 acetyltransferase; inhibition, % at 15.6 µM; actives 0.17% (n = 350,000); AID 651687, 2012;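 active means every replicate shows inhibition of at least 40%; inconclusive means mean inhibition at least 40% but some replicate below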
LGR2 antag: inhibitors of bursicon-induced LGR2 CRE-luciferase signal, primary screen, cell-based, HEK293, CRE-luciferase reporter, bursicon stimulation. Drosophila bursicon receptor LGR2 (rickets). bursicon-stimulated, 4 h. inhibition, % at 9.99 µM. actives 0.35% (n = 380,000). AID 720647, 2013;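 active means drop in luminescence signal, shown as inhibition above about 50% in the replicate tests, limit read from the data, passing the limit was not always enough; inconclusive means probably only some replicates passing the limit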;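 further: agonist challenge used bursicon conditioned medium at about half maximal strength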
PAX8 reporter: inhibitors of PAX8-driven TPO luciferase reporter, primary screen, RMG-I cells, single concentration; actives 1.2% (n = 360,000); SteadyGlo, 24 h; inhibition, % at 12.6 µM;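 active means mean replicate inhibition at least 60% with every replicate also reaching 60%; inconclusive means only one of the two criteria is met; inactive means mean below 60% and not all replicates reaching 60%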;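 further: luciferase light reporting Pax8 driven TPO promoter activity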
EBV LMP1 NFkB: EBV LMP1-driven NF-kappaB luciferase reporter inhibitors, primary screen, cell-based, luminescence, single point; LMP1-induced NF-kappaB luciferase reporter cells; inhibition, % at 12.5 µM; actives 0.69% (n = 350,000); in the data active means inhibition above about 41%; inconclusive means no clear call, values can overlap the other calls
EWS-Fli inh: EWS/Fli-driven NR0B1 reporter inhibitors, primary screen, A673 cells, NR0B1 luciferase, luminescence, MLPCN library; actives 0.67% (n = 350,000); viability-normalised; AID 651661, 2012; inhibition, % at 12.6 µM;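 active means mean inhibition of at least 50% after viability correction, with every replicate also passing that limit; inconclusive means mean reaches 50% but only one of two replicates passes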;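 further: firefly luciferase signal divided by Alamar Blue viability fluorescence both relative to DMSO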
TRPM1 prom inh: inhibitors of MITF-dependent TRPM1 promoter reporter, primary screen, cell-based, SK-MEL-5, single point, luciferase; AID 488899, 2010; inhibition, % at 12.5 µM; SK-MEL-5 TRPM1 promoter luciferase, 24 h; actives 0.83% (n = 330,000);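 active means mean inhibition across replicates of 60% or more, whatever share of single replicates reaches that level; inconclusive means some that reach 60%, reason not given; inactive means mean inhibition across replicates below 60%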
Numbers stand for hits; i = inactive; ? = inconclusive; nt = no result shown; ! = not active in a repeat. An excerpt weighted towards active compounds, which were near 2.2% of everything screened.

SMILES	PGC1a acetyl inh	LGR2 antag	PAX8 reporter	EBV LMP1 NFkB	EWS-Fli inh	TRPM1 prom inh
Cc1nc([N+](=O)[O-])c(Br)n1Cc1ccc(Cl)c(Cl)c1	i	i	i	i	53.6	i
C[C@@H]1CCCCO[C@H](CN(C)CC2CC2)[C@H](C)CN([C@@H](C)CO)C(=O)c2cc(NC(=O)Nc3ccc(C(F)(F)F)cc3)ccc2O1	i	i	i	nt	76	nt
O=C(/C=C1\NC2(CCCC2)Cc2ccccc21)N1CCOCC1	nt	nt	nt	i	nt	i
COc1ccc2c(C)c(Cl)c(=O)oc2c1	i	i	nt	i	nt	i
C[C@H]1CCCCO[C@H](CN(C)Cc2ccc(C(F)(F)F)cc2)[C@@H](C)CN([C@@H](C)CO)C(=O)c2cc(NS(=O)(=O)c3ccccc3)ccc2O1	i	i	65.3	nt	i	nt
COc1cc(CNc2ncnc3c2ncn3[C@H]2CN(Cc3ccc(C(=O)O)cc3)C[C@@H](CO)O2)cc(OC)c1OC	i	i	i	nt	i	nt
COc1ccc(OC)c2c1C(=O)c1ccccc1C2=O	nt	nt	i	nt	nt	nt
CCCNC(=O)Nc1ccc2c(c1)C(=O)N(C)C[C@H](OC)[C@H](C)CN(CC1CCCC1)[C@@H](C)CO2	43.9	i	nt	nt	i	nt
CO[C@H]1CN(C)C(=O)c2cc(NC(=O)c3cnccn3)ccc2OC[C@@H](C)N(C(C)=O)C[C@@H]1C	i	i	i	nt	i	nt
Cc1ccc(S(=O)(=O)N(C)C[C@@H]2Oc3ncc(-c4ccccc4)cc3C(=O)N([C@H](C)CO)C[C@H]2C)cc1	i	i	nt	nt	i	nt
COC(=O)C1=C(C)N(Cc2cccc(C(F)(F)F)c2)C(=NCc2ccc(C(F)(F)F)cc2)NC1c1ccc(Cl)cc1 (centres undefined)	nt	55.1	i	nt	i	nt
CO[C@H]1CN(C)C(=O)c2cc(NC(=O)c3nc4ccccc4s3)ccc2OC[C@H](C)N(Cc2cccnc2)C[C@H]1C	i	i	88.5	nt	i	nt
Cc1noc(C)c1S(=O)(=O)N(C)C[C@@H]1Oc2ccc(NC(=O)Nc3ccc4c(c3)OCO4)cc2C(=O)N([C@@H](C)CO)C[C@@H]1C	i	i	nt	nt	i	nt
COc1cccc(NC(=O)N[C@@H]2CC[C@@H](CC(=O)NCc3ccccn3)O[C@@H]2CO)c1	i	i	i	nt	i	nt
O=C(Nc1ccc2c(c1)nc1n2CCSC1)c1ccco1	i	nt	nt	45.1	nt	i
COc1ccc(S(=O)(=O)Nc2ccc3c(c2)C(=O)N([C@H](C)CO)C[C@@H](C)[C@H](CN(C)CC2CC2)OCCCC[C@@H](C)O3)cc1	i	i	i	nt	nt	nt
C[C@H](CO)N1C[C@H](C)[C@H](CN(C)C(=O)C2CC2)Oc2cc(-c3cccc(F)c3)ccc2S1(=O)=O	i	i	i	nt	i	nt
C/C(=N\NC(=S)Nc1cccc(C)c1)c1ccccc1	i	nt	i	i	nt	i
CC(/C=N/NC(=O)c1cc(-c2ccncc2)nc2ccccc12)=C\c1ccco1	i	i	nt	i	nt	68
CCN(CC)CCNC(=O)c1ccc(NC(=O)c2cn(-c3ccc(F)cc3)nc2-c2cccc(OC)c2)cc1	i	i	i	i	59	98
O=C(N[C@@H]1C=C[C@@H](CC(=O)N2CCCCC2)O[C@H]1CO)c1ccc2c(c1)OCO2	i	i	i	nt	i	nt
O=C(Cn1nc(C(F)(F)F)c2c1CCC2)NC1CCCCC1	i	nt	i	44	nt	i
CCS(=O)(=O)N1CCC2(CC1)CN(C(=O)c1ccc(F)cc1)[C@@H](CO)c1[nH]c3cc(OC)ccc3c12	i	i	i	nt	i	nt
C[C@H]1CN([C@@H](C)CO)S(=O)(=O)c2ccc(C3=CCCCC3)cc2O[C@@H]1CN(C)Cc1cccnc1	i	i	nt	nt	i	nt
Cn1c(=N)n(CC(=O)c2ccccc2)c2ccccc21	i	i	i	nt	65	nt
SMILES	PGC1a acetyl inh	LGR2 antag	PAX8 reporter	EBV LMP1 NFkB	EWS-Fli inh	TRPM1 prom inh
O=C(CSc1nnc(-c2ccc(F)cc2)c2ccccc12)Nc1ccccc1	nt	i	i	i	63	i
O=C(Nc1ccccc1)c1ccc(F)c(S(=O)(=O)N2CCOCC2)c1	i	nt	i	i	nt	i
COc1ccc(S(=O)(=O)Nc2ccc3c(c2)C(=O)N([C@H](C)CO)C[C@H](C)[C@@H](CN(C)S(=O)(=O)c2ccc(Cl)cc2)OCCCC[C@H](C)O3)cc1	i	i	78.5	nt	i	nt
Cc1nc(N2CCN(S(=O)(=O)c3ccccc3C#N)CC2)c2c(-c3cccs3)csc2n1	nt	i	72	i	i	i
CCN(CC)CCNC(=O)c1ccc(NC(=O)c2cn(-c3ccccc3)nc2-c2cccs2)cc1	nt	nt	i	i	58	76
CC1=NN(c2cccc(F)c2)C(=O)/C1=C/c1ccc(N(C)C)cc1	i	i	i	i	i	i
C[C@@H]1CCCCO[C@H](CN(C)Cc2ccc(C(F)(F)F)cc2)[C@H](C)CN([C@@H](C)CO)C(=O)c2cc(NS(=O)(=O)c3cccs3)ccc2O1	i	i	93.3	nt	i	nt
O=C(/C=C/c1ccc([N+](=O)[O-])s1)N1CCCC1	nt	i	?	i	i	85
c1ccc(-c2nnsc2-c2ccccc2)cc1	i	i	i	i	i	i
C[C@@H]1CN([C@H](C)CO)C(=O)Cc2cc(NS(=O)(=O)c3ccc(Cl)cc3)ccc2O[C@H]1CN(C)Cc1ccc(Cl)c(Cl)c1	i	i	i	nt	i	nt
O=C(Cc1ccc(N2CCNC2=O)cc1)N1CCCC(Nc2cccc(F)c2)C1 (centres undefined)	i	i	i	i	55	i
CC(=O)NC(CCS(C)(=O)=O)C(=O)Nc1c(F)cccc1F (centres undefined)	i	i	nt	72	nt	i
COc1ccc2c3c(n(C)c2c1)[C@@H](CO)N(C(=O)c1cccnc1)CC31CCN(S(C)(=O)=O)CC1	i	i	nt	nt	i	nt
COc1ccc(S(=O)(=O)Nc2ccc3c(c2)CC(=O)N([C@@H](C)CO)C[C@@H](C)[C@H](CN(C)Cc2ccc(Cl)c(Cl)c2)O3)cc1	i	i	i	nt	i	nt
O=C(Nc1ccc(N2CCN(C(=O)c3ccc(Cl)cc3)CC2)cc1)c1ccc([N+](=O)[O-])o1	nt	i	i	i	66.7	90.1
NC(=O)c1ccsc1NC(=O)c1ccc(N2CCCC2=O)cc1	nt	71.9	i	i	i	i
C[C@H](CO)N1C[C@H](C)[C@H](CN(C)C(=O)Nc2ccc(F)cc2)OCCCC[C@H](C)Oc2ccc(NS(=O)(=O)c3ccc(F)cc3)cc2C1=O	i	i	i	nt	i	nt
CC(C)[n+]1ccn(C2=C([O-])c3ccccc3C(=O)/C2=N\S(=O)(=O)c2ccccc2)c1	i	nt	i	i	i	i
C[C@H](CO)N1C[C@H](C)[C@@H](CN(C)Cc2ccc(C(F)(F)F)cc2)Oc2ccc(NS(=O)(=O)c3ccccc3)cc2CC1=O	i	i	76.2	nt	nt	nt
Oc1c(C(Nc2cccc(C(F)(F)F)c2)c2ccncc2)ccc2cccnc12 (centres undefined)	i	i	i	53	i	65
Cc1ccn2c(c1)nc(=S)n2C(=O)c1ccccc1	nt	nt	i	49	71	i
Cc1cc(N(C)C)ccc1N=Nc1ccc2ncccc2c1	i	i	i	i	i	i
C[C@@H]1CN([C@@H](C)CO)C(=O)c2cc(NC(=O)CCCN(C)C)ccc2O[C@@H]1CN(C)C(=O)Nc1ccc2c(c1)OCO2	i	i	nt	nt	i	nt
CN(C)CCNC(=O)c1coc(=O)c(Br)c1	i	i	nt	i	nt	i
CO[C@H]1CN(C)C(=O)c2cc(NC(C)=O)ccc2OC[C@@H](C)N(C(=O)C2CCOCC2)C[C@H]1C	i	i	i	nt	i	nt
COc1ccc2cc3c(N)nn(C(=O)c4ccccc4Cl)c3nc2c1	?	i	i	80	i	i
Cn1nnnc1Sc1ncnc2scc(-c3cccc4c3sc3ccccc34)c12	i	i	88.3	i	i	i
N#CC1c2ccccc2C=CN1C(=O)N(c1ccccc1)c1ccccc1 (centres undefined)	i	nt	78.0	i	i	i
